# Measurements as given in publication PMC4081100, “A DNA-binding-site landscape and regulatory network analysis for NAC transcription factors in Arabidopsis thaliana”.
# Molecular target: T1, GST-NTL8 NAC domain (Arabidopsis thaliana, UniProt Q9XIN7 14-156)
# T1 sequence: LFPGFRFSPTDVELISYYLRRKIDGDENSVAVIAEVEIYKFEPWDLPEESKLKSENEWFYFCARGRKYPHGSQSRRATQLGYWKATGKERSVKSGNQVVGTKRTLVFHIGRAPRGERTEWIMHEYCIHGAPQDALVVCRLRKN
# Experiment: universal protein binding microarray (PBM); transcription factors of Arabidopsis thaliana; high values mean tight binding
# Conditions: protein: recombinant; tags: GST; chain copies: 2; dsDNA, one strand shown
# Procedure, shortened: (§1)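 Cells were induced to make GST-tagged NAC-domain, full-length or DNA-binding-domain proteins, and zinc acetate was added for zinc-finger proteins. These proteins were purified on glutathione–Sepharose 4B, quantified by A280 or anti-GST western blot, and applied in duplicate at 200 to 500 nM final to custom all-10-mer Agilent 4 × 180K arrays that primer extension had made double-stranded. Binding is given as the normalised enrichment score (E-score) for scored gapped and ungapped 8-mers.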
row,Sequence,binding signal [E-score]
1,CAGTCAAG,0.0503
2,AAAGGTCA,0.154
3,ACTTGACC,0.0948
4,CCCTTGAC,0.151
5,TGGGTCAA,0.0706
6,GCGAAGAC,0.109

# Molecular target: GST-WRKY1(266-371) (Arabidopsis thaliana, UniProt Q9SI37 266-371)
# Experiment: as above
# Conditions: protein: recombinant; tags: GST; dsDNA, one strand shown
# Procedure, shortened: as §1
# Sequence of GST-WRKY1(266-371) (Q9SI37 266-371): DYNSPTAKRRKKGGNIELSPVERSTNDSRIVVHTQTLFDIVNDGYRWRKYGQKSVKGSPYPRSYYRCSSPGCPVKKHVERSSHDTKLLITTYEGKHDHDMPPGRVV
row,Sequence,binding signal [E-score]
1,AGGTCAGA,0.449
2,CGTCAACC,0.435
3,GGTCAAAC,0.494
4,CAAGTCAA,0.486
5,GGTTTGAC,0.483
6,CAGTCAAG,0.444
7,GGCTTGAC,0.452
8,GGGTCAAC,0.493
9,TGACCAAA,0.457
10,CTGACCGC,0.425
11,GCCTTGAC,0.457
12,GGTCAACC,0.491
13,AAAGGTCA,0.424
14,ACTGGTCA,0.433
15,ACTTGACC,0.47
16,GTCAATGA,0.466
17,ATTGACCC,0.478
18,CTAAGTCA,0.413
19,GCGTGGAC,0.404

row,Sequence,binding signal [E-score]
1,CCCTTGAC,0.459
2,GGGTCAAA,0.48
3,CCAGTCAA,0.474
4,AGTCCACG,0.438
5,AGTTGACC,0.49
6,TGACCTAA,0.419
7,CGGTCAAG,0.483
8,AGTCAAGA,0.471
9,TGGGTCAA,0.483
10,GCATTGAC,0.47
11,AAAGTCAG,0.461
12,GCGAAGAC,0.404
13,CTCTTGAC,0.449
14,AAGTCAGC,0.459
15,GTTGACCA,0.492
16,CTGACTTA,0.42
17,CTGGTCAA,0.488
18,GCGAGTCA,0.414
19,AGTCAAGG,0.475
